This assay deals with Trypanosoma brucei. Description: Trypanosoma brucei 72 hour study. The assay is classed as functional, organism-based. More on the design: scale not given: in the data most compounds retested in dose-response had high values.

From ChEMBL document CHEMBL3988442, “University of Dundee, Small-Polar-MMV Screening Library” (2021) come the findings set out here.

Among all 66,000 compounds or so, about 960 (1.5%) showed an effect of 50% or more. What follows is part of a selection rich in strong results, with near analogues and random picks from the rest.

In the case of `O=C(NCc1cnn2cccnc12)C1CC2(CCNCC2)CN1` (configuration not stated), where the note is “30 µM, 30.03 µM”, the “Percent Effect” value stood at 54.89%.

For the compound `Cc1cccc(CN2C(=O)C[C@H]3[C@@H]2CCN3CC2CC2)n1.O=C(O)C(F)(F)F.O=C(O)C(F)(F)F`, the “Percent Effect” value (30.3 µM, […]) is 9.244%.

With `O=C(O)C(F)(F)F.O=C(O)C(F)(F)F.c1cc(COC[C@]23COC[C@H]2CN(CC2CCC2)C3)ccn1`, the “Percent Effect” value (30 µM, 30.03 µM) turned out to be 51.43%.

For the compound `Cn1ccc2c(C(=O)NC3CN4CCC3CC4)cccc21` (configuration not stated), the “Percent Effect” value (30 µM, 30.03 µM) stood at -26.79%.

Consider `CCN1C[C@@H]2[C@@H](OC)CCN(C(=O)Cc3ccsc3)[C@@H]2C1.O=C(O)C(F)(F)F`, for which the “Percent Effect” value (30.3 µM, […]) was -11%.

As to `COCc1cncc2c1CCN(Cc1cccs1)C2.O=C(O)C(F)(F)F.O=C(O)C(F)(F)F`, the “Percent Effect” value (30.3 µM, […]) was -85.33%.

For `COCCN1CCN(c2cccc(C)n2)Cc2ccc(C)nc21.O=C(O)C(F)(F)F.O=C(O)C(F)(F)F`, the “Percent Effect” value (30.3 µM, […]) is given as 60.56%.

Regarding `Cc1cccc(CN2CCC[C@@H]3CN(C(=O)c4ccco4)C[C@@H]32)n1.O=C(O)C(F)(F)F`, the “Percent Effect” value (30 µM, 30.03 µM) is reported as -18.06%.

In the case of `Fc1ccccc1CN1CCCC2(CCN(c3ncccn3)C2)C1` (configuration not stated), the “Percent Effect” value (30.3 µM, […]) came to 102.7%.

Turning to `O=C(O)C1CC2(CCN(c3nccc4ccccc34)CC2)CN1` (configuration not stated), for the setting “30 µM, 30.03 µM”, the “Percent Effect” value is listed as 23.73%.

Consider `Cc1ccc2c(c1)C1(CCNCC1)CC2NC1CC1.Cl.Cl` (configuration not stated), for which, under “30.3 µM, […]”, the “Percent Effect” value is on record as 15.24%.

With `COCCN1CCN(S(C)(=O)=O)Cc2ccc(C)nc21.O=C(O)C(F)(F)F`, under “30.3 µM, […]”, the “Percent Effect” value is reported as -28.84%.

Consider `COCCN1CCC2(COCc3cnc(-c4ccccc4)nc32)C1.O=C(O)C(F)(F)F` (configuration not stated), for which, where the note is “30.3 µM, […]”, the “Percent Effect” value is on record as -55.77%.

Regarding `COC(=O)c1ccc(C2SCC(=O)Nc3c2cnn3C2CCCC2)cc1` (configuration not stated), the “Percent Effect” value (30 µM, 30.03 µM) is listed as 9.206%.

On to `Cn1nc(CN2CCCCC(N)C2)c2c(Cl)cccc21` (configuration not stated), for which the “Percent Effect” value (30.3 µM, […]) is 88.2%.

Take `Cc1nc(CN2CCO[C@@H]3CC(COc4ccccn4)C[C@H]32)cs1.O=C(O)C(F)(F)F.O=C(O)C(F)(F)F` (some centres not stated): the “Percent Effect” value (30.3 µM, […]) is recorded as -42.66%.

For the compound `CCC1CNCc2cc3c(C)ccc(C)c3nc2O1` (configuration not stated), the “Percent Effect” value (30.3 µM, […]) was 58.28%.

Consider `Cc1cccc(CN2CC[C@H]3OCC[C@@]3(C(=O)N3CCCO3)C2)n1.O=C(O)C(F)(F)F.O=C(O)C(F)(F)F`, for which the “Percent Effect” value (30.3 µM, […]) stood at -52.48%.

As for `CN(C)Cc1cncc2c1CCN(C1CCOCC1)C2.Cl.Cl.Cl`, the “Percent Effect” value (30.3 µM, […]) is reported as -35.22%.

`Cc1ccc2c(c1)C(NC(C)C)CC21CCNCC1.Cl` (configuration not stated): the “Percent Effect” value (30.3 µM, […]) is listed as -30.38%.

In the case of `CC(C)N(C)Cc1cncc2c1CCN(CC(=O)N(C)C)C2.Cl.Cl.Cl`, the “Percent Effect” value (30.3 µM, […]) was 7.599%.

With `COc1c(C2SCC(=O)Nc3[nH]ncc32)cc2c(c1OC)OCO2` (configuration not stated), the “Percent Effect” value (30.3 µM, […]) is reported as 46.19%.

For the compound `COc1ccccc1C1SCC(=O)Nc2n[nH]cc21` (configuration not stated), the “Percent Effect” value (30 µM, 30.03 µM) is on record as 40.76%.

Consider `O=C(O)C(F)(F)F.c1cnc(N2C[C@H]3CCN(Cc4ccncc4)C[C@H]3C2)nc1`, for which the “Percent Effect” value (30.3 µM, […]) is reported as -2.942%.

As for `O=C(O)C(F)(F)F.O=C(O)C(F)(F)F.O=C(O)C(F)(F)F.c1cncc(CN2CCN3C[C@H](Oc4cncnc4)C[C@H]3C2)c1`, where the note is “30.3 µM, […]”, the “Percent Effect” value is listed as -85.06%.

For the compound `Cc1cc(CC(C)NC2CCN(CC(C)C)CC2)[nH]n1` (configuration not stated), the “Percent Effect” value (30 µM, 30.03 µM) is 11.44%.

For the compound `O=C(O)C(F)(F)F.O=C(O)C(F)(F)F.c1ccc(N2CC[C@@H]3CN(Cc4ccncc4)CCO[C@@H]3C2)cc1`, the “Percent Effect” value (30.3 µM, […]) came out at 99.05%.

With `COc1ccc(C2SCC(=O)Nc3n[nH]cc32)c(OC)c1OC` (configuration not stated), the “Percent Effect” value (30 µM, 30.03 µM) turned out to be -21.04%.

Consider `O=C(O)C(F)(F)F.O=S(=O)(C1CC1)N1CCOC2(CCCN(Cc3ccccn3)C2)C1` (configuration not stated), for which the “Percent Effect” value (30.3 µM, […]) is recorded as -44.45%.

For the compound `c1cnc(N2CCCC3(CCN(Cc4ccsc4)C3)C2)nc1` (configuration not stated), the “Percent Effect” value (30 µM, 30.03 µM) amounted to 44.57%.

For the compound `COc1cc(OC)c(C2SCC(=O)Nc3n[nH]cc32)cc1OC` (configuration not stated), where the note is “30 µM, 30.03 µM”, the “Percent Effect” value came out at 60.77%.

As for `COc1ccc(OC)c(C2SCC(=O)Nc3n[nH]cc32)c1` (configuration not stated), for the setting “30 µM, 30.03 µM”, the “Percent Effect” value is 38.65%.

In the case of `Cc1noc(C)c1CN1CC[C@H]2OCC[C@@]2(C(=O)N2CCCC2)C1.O=C(O)C(F)(F)F`, the “Percent Effect” value (30 µM, 30.03 µM) was -22.78%.

On to `CN(C)CCOCc1cncc2c1CCN(C1CCOC1)C2.O=C(O)C(F)(F)F.O=C(O)C(F)(F)F.O=C(O)C(F)(F)F` (configuration not stated), for which the “Percent Effect” value (30.3 µM, […]) was found to be -50.42%.

With `COc1cc(C2SCC(=O)Nc3n[nH]cc32)cc(OC)c1O` (configuration not stated), the “Percent Effect” value (30 µM, 30.03 µM) is 53.45%.

Turning to `CCC1CCCCN1CCc1ccncc1` (configuration not stated), the “Percent Effect” value (30.3 µM, […]) is 96.43%.

For the compound `Cc1cc(CN2C[C@@H]3COC[C@H](C(=O)N4CCCCO4)[C@@H]3C2)no1.O=C(O)C(F)(F)F`, the “Percent Effect” value (30.3 µM, […]) is given as -104.8%.

As for `COc1ncccc1CN1C[C@H]2CCN(c3ncccn3)C[C@H]2C1.O=C(O)C(F)(F)F`, the “Percent Effect” value (30.3 µM, […]) was -7.481%.

With `Cc1cccc(CN2C[C@@H]3COC[C@H](NS(C)(=O)=O)[C@@H]3C2)n1.O=C(O)C(F)(F)F.O=C(O)C(F)(F)F`, the “Percent Effect” value (30.3 µM, […]) is -15.48%.

Take `CN1CC2(CCNCC2)CC1C(=O)NCCCNc1cccnc1` (configuration not stated): the “Percent Effect” value (30.3 µM, […]) is -6.231%.

On to `CCCN1C(=O)CC2(CCCNC2)C1=O.Cl` (configuration not stated), for which, for the setting “30.3 µM, […]”, the “Percent Effect” value is recorded as -8.6%.

For `COCCN1CCC12CCN(C(=O)c1ccc(C)nc1)C2.O=C(O)C(F)(F)F` (configuration not stated), the “Percent Effect” value (30.3 µM, […]) is on record as 8.313%.
